Each structure is given as a SMILES string. A number with no mark means an inactive call. Results filed as inconclusive are left out. A call without a number means that no potency is given here. The source made the active and inactive calls. The call rests on the fitted dose curve; in most records, active means well fitted curve in the direction sought with a large enough effect; inconclusive means small, poorly fitted or top-dose-only effect, or another doubt; inactive means no such curve, though single readings can be large; an effect the other way counts as inactive or inconclusive.

Potency, activity change, negative = inhibition and activity change, negative = thiol reactive data for 27 molecules are collected here from PubChem BioAssay (NCATS).

One experiment has as its target Luciferin 4-monooxygenase (Photinus pyralis) (UniProt P08659). The experiment is described as follows: Primary firefly luciferase (FLuc) qHTS assay for identification of artifact compounds. (AID 1845220). Further: nearly all actives have a fitted effect of over 60% in size. The conditions noted are these: purified firefly luciferase, luminescence, 5 min; series mostly up to 54.1 µM. In short, it runs like this:
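Compounds sat 15 min at room temperature with 10 uM luciferin and 10 uM ATP (pH 7.6 Tris acetate). Firefly luciferase (10 nM final) was then added, and luminescence was read 5 min later. Data normalized to no-enzyme and DMSO controls were Hill-fitted.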
On the technique in general: Quantitative high-throughput screening tests each substance at several concentrations.
`C[C@]1(OC(=O)/C=C/c2ccc(O)cc2)C[C@@H](O)[C@]2(O)C=CO[C@@H](O[C@@H]3O[C@H](CO)[C@@H](O)[C@H](O)[C@H]3O)C12` (some centres not stated): the Potency result is “inactive”.

`CC(CCO)CCC1C2(C)CCCC(C)(C)C2CC[C@@]1(C)O` (some centres not stated): the Potency entry was “inactive”.

`COc1ccc(C(=O)OC2C3C=COC(OC4OC(CO)C(O)C(O)C4O)C3C3(CO)OC23)cc1OC` (configuration not stated): the Potency entry is “inactive”.

Turning to `COc1cccc(C)c1C(=O)O[C@@H]1C[C@H](O[C@H]2[C@H](O)C[C@H](O[C@@H]3CCC[C@H]4[C@H]3C=C[C@@H]3CCCC/C=C/[C@H]5C=C(C(=O)O)[C@@H](C)C[C@@]56OC(=O)C(=C6O)OC(=O)[C@@]34C)O[C@@H]2C)O[C@H](C)[C@H]1O`, the activity change, negative = inhibition is 4.15% [at 11.6 µM].

As to `CC(=O)OCC1=C[C@@H]2OC(=O)C3=CO[C@@H](O[C@@H]4O[C@H](CO)[C@@H](O)[C@H](O)[C@H]4O)[C@H]1[C@@H]32`, the Potency result is “inactive”.

As for `O=C(COCC(=O)N1CCN(C(c2ccccc2)c2ccccc2)CC1)Nc1ccc(Cl)cc1C(=O)O`, the Potency entry was “inactive”.

For the molecule `CC1(C)CC[C@]2(C(=O)O[C@@H]3O[C@H](CO)[C@@H](O)[C@H](O)[C@H]3O)[C@H](O)C[C@]3(C)C(=CCC4[C@@]5(C)CC[C@H](O[C@@H]6OC[C@@H](O)[C@H](O)[C@H]6O)[C@@](C)(C(=O)O)C5CC[C@]43C)[C@@H]2C1` (some centres not stated), the Potency entry was “inactive”.

Consider `C=C1CCC2C(C)(C)CC(O)CC2(C)C1CCC(C)CCOC(=O)CCC(=O)O` (configuration not stated), for which the Potency result is “inactive”.

As to `COc1cccc(C(=O)NCCNc2nc3cc(C)cc(C)c3cc2C#N)c1`, the Potency entry was “inactive”.

Take `C=C(CCO)C(=O)OCC1OCC(OC(=O)C(=C)CCO[C@@H]2O[C@H](COC(=O)C(=C)CCO[C@@H]3O[C@H](CO)[C@@H](O)[C@H](O)[C@H]3O)[C@@H](O)[C@H](O)[C@H]2O)C(O)C1O` (some centres not stated): the Potency result is “inactive”.

For the molecule `C[C@@H]1C(=O)O[C@H](C)[C@H]1C[C@@H](O)[C@](C)(O)[C@H]1CC[C@@]2(O)C3=CC(=O)[C@@H]4C[C@@H](O)[C@@H](O)C[C@]4(C)C3CC[C@]12C` (some centres not stated), the Potency result was “inactive”.

Test system in another experiment: not listed separately
In words: Primary fluorescence-based thiol-reactive (MSTI) qHTS assay for identification of artifact compounds. (AID 1845221). Further: nearly all actives have a fitted effect of over 65% in size. Further: potency means the concentration at half of the fitted maximal effect.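 On activity change, negative = thiol reactive: thiol-reactive compounds lower the probe fluorescence signal.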 The settings on record: MSTI thiol-reactivity probe, 1 h; series mostly up to 53.8 µM. An outline of the steps:
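Probe: MSTI 4 uM, PBS pH 7.4, 2% DMSO. Incubation 1 h, RT, light-protected. Readout fluorescence 525/598 nm.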
For the molecule `C[C@@H]1O[C@@H](O[C@@H]2\C=C/C=C\C=C/C=C\C[C@H](C)OC(=O)/C=C\[C@H]3O[C@@H]3C[C@H](O)C[C@]3(O)C[C@@H](O)[C@@H](C(=O)O)[C@H](C2)O3)[C@H](O)[C@H](N)[C@@H]1O`, the Potency entry is “inactive”.

On to `C[C@H]1CC[C@@]2(OC1)O[C@H]1CC3C4CC[C@H]5C[C@@H](O[C@@H]6O[C@H](CO)[C@H](O[C@@H]7O[C@H](CO)[C@@H](O)[C@H](O[C@@H]8OC[C@@H](O)[C@H](O)[C@H]8O)[C@H]7O[C@@H]7O[C@H](CO)[C@@H](O)[C@H](O)[C@H]7O)[C@H](O)[C@H]6O)[C@H](O)C[C@]5(C)C4=CC(=O)[C@]3(C)[C@H]1[C@@H]2C` (some centres not stated), for which the activity change, negative = thiol reactive is 203% [at 11.5 µM].

As for `O=C(/C=C/c1ccc(O)cc1)OCC1OC(O)C(OC2OC(CO)C(O)C(O)C2O)C(O)C1O` (configuration not stated), the Potency result was “inactive”.

For `C=C(COC(=O)CC(C)C)C1Cc2cc(C(C)=O)ccc2O1` (configuration not stated), the Potency entry is “inactive”.

As to `COc1cn(-c2ccc(-n3cccn3)cc2F)nc(-c2ccnn2-c2ccccc2)c1=O`, the Potency result is “inactive”.

Consider `C=CC(C)(C)C12Nc3c(ccc4c3OC(C)(C)C=C4)C1(O)CC1C(=O)N3CCCC3C(=O)N12` (configuration not stated), for which the Potency result was “inactive”.

With `C[C@@H]1C[C@@H](O)[C@@]23CO[C@]2(CO)CCC[C@@H]3[C@@]12C[C@@H](c1ccoc1)OC2=O`, the Potency entry was “inactive”.

In the case of `CC1=C(CCC(C)O[C@@H]2O[C@H](CO)[C@@H](O)[C@H](O)[C@H]2O)C(C)(C)CC(O)C1` (some centres not stated), the Potency is 5.85 µM (active).

For `OC[C@H]1O[C@@H](OCCc2ccccc2)[C@H](O)[C@@H](O)[C@@H]1O`, the Potency was 11.9 µM (active).

Turning to `Nc1ncnc2c1c(COc1cccc(Cl)c1)nn2C1CCOCC1`, the Potency entry was “inactive”.

As for `C=C(C)C1Cc2c(ccc3c2OCC(c2ccc(O)cc2O)C3)O1` (configuration not stated), the Potency result is “inactive”.

As for `CC(C)=C1CC2C(CCC2(C)O)C(C)(O)CC1=O` (configuration not stated), the Potency is 23.8 µM (active).

Turning to `C/C=C1/C[N+](C)([O-])C2Cc3c([nH]c4ccccc34)C(=O)CC1C2C(=O)OC` (configuration not stated), the Potency entry is “inactive”.

As to `C=C1C[C@]23C[C@H]1CC[C@H]2[C@]1(C)CC[C@H](O)[C@@](C)(C(=O)O)[C@H]1[C@@H]3C(=O)O`, the Potency result is “inactive”.

For `CC1=C2CC(=O)C(C)CC/C=C(\C)CC2OC1=O` (configuration not stated), the Potency entry was “inactive”.

With `CC(=O)OCC1OC(OC2COC(OC3COC(OC4C(OC5C(CO)OC(OC6CCC7(C)C(CCC8(C)C7CC=C7C9CC(C)(C)CCC9(C(=O)OC9OC(CO)C(O)C(O)C9OC9OCC(OC%10OCC(O)(CO)C%10O)C(O)C9O)C(O)CC78C)C6(C)C)C(O)C5O)OCC(O)C4O)C(O)C3O)C(O)C2O)C(OC(=O)/C=C/c2ccccc2)C(O)C1OC(C)=O` (configuration not stated), the activity change, negative = thiol reactive was 153% [at 6.41 µM].
